# Test results taken from PubChem BioAssay.
# Records with an inconclusive call do not appear. Calls of active or inactive are those of the source. Unless noted, how the calls were made is not given here.
# Legend:
# [1] = circadian clock period modulators, cell-based, LOPAC library, luminescence reporter (AID 2774); settings: circadian reporter cells, at 7 µM, actives lie on both sides;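 further: values are relative to mean of DMSO wells on each plate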
# [2] = Cy5 fluorescence quenching or enhancement artefacts, artefact control for HCV NS3 helicase inhibitor project, biochemical, LOPAC1280 (AID 687037); settings: Cy5-DNA-NS3h complex fluorescence interference counterscreen
# [3] = system: Neuropilin-2 / VEGF-C interaction (human); test: inhibitors of NRP2–VEGF-C binding, biochemical, microplate binding format, z-score (AID 743281); settings: microplate NRP2/VEGF-C binding assay; stronger effect = lower value
# [4] = phospholipid biosynthesis inhibitors in animal cells, primary screen, cell-based, LOPAC library, screen 4 (AID 1347384); settings: phospholipid biosynthesis inhibition screen, at 10 µM
# [5] = biological target: ATP-dependent translocase ABCB1 (Homo sapiens) (UniProt P08183); test: MDR1 (ABCB1) efflux transporter inhibition, cell-based (AID 377; in the data active means fluorescence slope change above about 50%); settings: MDR1-expressing cells, fluorescent substrate accumulation slope; stronger effect = higher value; concentration not given here
# Sequence of ATP-dependent translocase ABCB1 (Homo sapiens) (P08183 whole entry, looked up): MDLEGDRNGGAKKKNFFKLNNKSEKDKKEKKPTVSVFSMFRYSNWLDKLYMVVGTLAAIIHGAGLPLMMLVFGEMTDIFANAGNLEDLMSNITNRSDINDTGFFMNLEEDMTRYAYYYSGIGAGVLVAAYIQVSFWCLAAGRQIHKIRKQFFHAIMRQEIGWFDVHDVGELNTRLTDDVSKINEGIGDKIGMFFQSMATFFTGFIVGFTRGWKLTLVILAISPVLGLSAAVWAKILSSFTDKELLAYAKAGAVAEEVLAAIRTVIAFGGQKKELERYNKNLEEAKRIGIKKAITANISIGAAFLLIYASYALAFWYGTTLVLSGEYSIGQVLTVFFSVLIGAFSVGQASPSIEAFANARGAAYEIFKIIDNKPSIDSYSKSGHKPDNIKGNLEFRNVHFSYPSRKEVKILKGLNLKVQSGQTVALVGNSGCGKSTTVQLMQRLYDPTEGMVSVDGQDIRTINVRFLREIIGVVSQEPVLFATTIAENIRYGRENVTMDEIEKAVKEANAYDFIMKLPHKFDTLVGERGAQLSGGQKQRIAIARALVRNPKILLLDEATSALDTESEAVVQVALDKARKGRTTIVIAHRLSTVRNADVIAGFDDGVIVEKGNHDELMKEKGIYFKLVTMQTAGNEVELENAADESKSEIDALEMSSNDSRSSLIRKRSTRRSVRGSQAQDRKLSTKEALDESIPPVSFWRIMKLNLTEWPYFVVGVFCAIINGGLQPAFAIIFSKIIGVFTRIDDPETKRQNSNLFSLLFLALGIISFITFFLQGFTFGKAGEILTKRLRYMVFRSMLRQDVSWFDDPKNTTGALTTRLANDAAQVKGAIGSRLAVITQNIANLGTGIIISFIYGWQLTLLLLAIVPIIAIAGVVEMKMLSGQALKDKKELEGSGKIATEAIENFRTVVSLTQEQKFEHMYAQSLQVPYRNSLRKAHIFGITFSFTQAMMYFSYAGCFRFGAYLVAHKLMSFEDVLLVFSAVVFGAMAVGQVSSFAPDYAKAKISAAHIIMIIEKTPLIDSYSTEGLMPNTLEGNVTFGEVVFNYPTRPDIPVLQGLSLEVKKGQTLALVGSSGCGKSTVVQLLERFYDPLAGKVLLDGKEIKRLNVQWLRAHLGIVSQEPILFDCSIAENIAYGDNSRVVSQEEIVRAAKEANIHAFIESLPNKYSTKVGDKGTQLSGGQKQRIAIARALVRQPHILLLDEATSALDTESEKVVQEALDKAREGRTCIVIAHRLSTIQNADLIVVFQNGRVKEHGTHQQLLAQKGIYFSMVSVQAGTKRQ
# [6] = reducers of polyQ inclusions in PC12 cells, cell-based, NGF-treated PC12, GFPQ80 (AID 1614); settings: PC12 NGF-treated GFP-polyQ80 inclusion reduction;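 further: lower means fewer inclusions and 0 means no inclusions at all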
# [7] = growth inhibition of DIPG glioma cells, dose response, cell-based, SU-DIPG-XVII, MIPE5.0, CellTiter-Glo, qHTS (AID 1347060; cut-off not given, nearly all actives have AC50 up to about 26 µM); settings: SU-DIPG-XVII viability, CellTiter-Glo ATP luminescence
# [8] = growth inhibition of DIPG glioma cells, dose response, cell-based, SU-DIPG-XIII, MIPE4.0, CellTiter-Glo, qHTS (AID 1347061; cut-off not given, nearly all actives have AC50 up to about 37 µM;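 further: cells exposed to compound for 48 hours before readout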); settings: SU-DIPG-XIII viability, CellTiter-Glo ATP luminescence
# [9] = viability loss in pontine glioma line – cell-based, SU-DIPG-XXV, MIPE5.0, CellTiter-Glo, qHTS, dose response (AID 1347065; cut-off not given, nearly all actives have AC50 up to about 26 µM;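 further: cells exposed to compound for 48 hours before ATP readout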); settings: CellTiter-Glo ATP luminescence
# [10] = SU-DIPG-VI glioma cell viability, MIPE4.0 library, CellTiter-Glo luminescence, qHTS (AID 1347066; cut-off not given, nearly all actives have AC50 up to about 30 µM;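 further: cells exposed to compound for 48 hours before readout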); settings: CellTiter-Glo ATP luminescence
# [11] = JHH-DIPG-1 glioma cell viability, MIPE5.0 library, CellTiter-Glo luminescence, qHTS (AID 1347067; cut-off not given, nearly all actives have AC50 up to about 26 µM;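 further: cells exposed to compound for 48 hours before readout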); settings: JHH-DIPG-1 glioma viability, CellTiter-Glo ATP luminescence
# [12] = SU-DIPG-XXV glioma cell viability, MIPE5.0 library, qHTS (AID 1347068; cut-off not given, nearly all actives have IC50 up to about 30 µM;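 on IC50: cells exposed to compound for 48 hours before viability readout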)
# [13] = growth inhibition of DIPG glioma cells, dose response, cell-based, JHH-DIPG-1, MIPE4.0, CellTiter-Glo, qHTS (AID 1347062; cut-off not given, nearly all actives have AC50 up to about 27 µM;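 on AC50: cells exposed to compound for two days before readout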); settings: JHH-DIPG-1 viability, CellTiter-Glo ATP luminescence
# [14] = growth inhibition of DIPG glioma cells, dose response, cell-based, SU-DIPG-XIII, MIPE5.0, CellTiter-Glo, qHTS (AID 1347064; cut-off not given, nearly all actives have AC50 up to about 23 µM); settings: SU-DIPG-XIII viability, CellTiter-Glo ATP luminescence
# [15] = growth inhibition of DIPG glioma cells, dose response, cell-based, SU-DIPG-IV, MIPE4.0, CellTiter-Glo, qHTS (AID 1347063; cut-off not given, nearly all actives have AC50 up to about 30 µM;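 further: compound exposure lasted 48 hours before the viability readout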); settings: SU-DIPG-IV viability, CellTiter-Glo ATP luminescence
# [16] = LFS_MB_P medulloblastoma growth inhibition, cell-based, chromothripsis tumors, cisplatin or BGB combos (AID 1671449; in the data active means inhibition above about 80%;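 further: cells exposed for 96 hours; 0% = vehicle DMSO and 100% = killing by high DMSO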); settings: LFS_MB_P medulloblastoma cells
# [17] = HDN33 neuroblastoma growth inhibition, cell-based, chromothripsis tumors, cisplatin or BGB combos (AID 1671450; in the data active means inhibition above about 80%;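 further: cells exposed to compound for four days; 0% = vehicle DMSO and 100% = cell killing by high DMSO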); settings: HDN33 neuroblastoma cells, stronger effect = higher value
# [18] = ICB984 medulloblastoma cell growth inhibition, synergistic combos for chromothripsis tumors, cisplatin or BGB combos (AID 1671451); settings: ICB984 medulloblastoma cells, drug combinations, stronger effect = higher value;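 further: cells exposed for 96 hours before readout; 0% = vehicle DMSO and 100% = killing by high DMSO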
# [19] = HTB85 osteosarcoma cell growth inhibition, synergistic combos for chromothripsis tumors, BGB or cisplatin IC20 combos (AID 1671453; in the data active means inhibition above about 80%;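 further: cells exposed for 96 hours before readout; 0% = vehicle DMSO and 100% = high DMSO killing control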); settings: HTB85 osteosarcoma cells, drug combinations, stronger effect = higher value
structure (smiles),measurement,setting,value
COc1ccccc1N1CCN(CCCNc2cc(=O)n(C)c(=O)n2C)CC1,period change,[1],0.18 h (inactive)
same,fluorescence ratio (interference),[2],1 (inactive)
same,z-score,[3],-0.551 (inactive)
same,outcome,[4],inactive
C[C@@H](O)[C@H]1C(=O)N2C(C(=O)O)=C(S[C@@H]3CN[C@H](C(=O)N(C)C)C3)[C@H](C)[C@H]12,z-score,[3],-0.132 (inactive)
COc1ccc2c(c1)c(CC(=O)O)c(C)n2C(=O)c1ccc(Cl)cc1,fluorescence slope change,[5],95% (active)
same,inclusion score,[6],2
same,period change,[1],0.07 h (inactive)
same,fluorescence ratio (interference),[2],1 (inactive)
same,z-score,[3],0.68 (inactive)
same,outcome,[7],inactive
same,AC50,[8],18.7 µM (active)
same,outcome,[9],inactive
same,outcome,[10],inactive
same,outcome,[11],inactive
same,outcome,[12],inactive
Nc1nc2ccc(OC(F)(F)F)cc2s1,fluorescence slope change,[5],60.6% (active)
same,period change,[1],0.11 h (inactive)
same,fluorescence ratio (interference),[2],0.9 (inactive)
same,z-score,[3],1.45 (inactive)
same,outcome,[7],inactive
same,outcome,[8],inactive
same,outcome,[13],inactive
same,outcome,[14],inactive
same,outcome,[10],inactive
same,IC50,[12],20.9 µM (active)
same,outcome,[4],inactive
CCOC(=O)N1CCC(=C2c3ccc(Cl)cc3CCc3cccnc32)CC1,period change,[1],-0.1 h (inactive)
same,fluorescence ratio (interference),[2],1 (inactive)
same,z-score,[3],0.735 (inactive)
same,outcome,[8],inactive
same,outcome,[13],inactive
same,AC50,[15],18.7 µM (active)
same,outcome,[4],inactive
CCn1cc(C(=O)O)c(=O)c2cc(F)c(N3CCNCC3)cc21,fluorescence slope change,[5],98.4% (active)
same,inclusion score,[6],2
same,outcome,[8],inactive
same,outcome,[13],inactive
same,outcome,[14],inactive
same,outcome,[9],inactive
same,outcome,[10],inactive
same,outcome,[12],inactive
same,inhibition,"[16]; at 0.5 µM, stronger effect = higher value",7.63% (inactive)
same,inhibition,"[16]; measured here: combination with BGB IC20, at 0.005 µM",-17.9%
same,inhibition,"[16]; measured here: combination with BGB IC40, at 0.005 µM",-10.9%
same,inhibition,"[16]; measured here: combination with BGB IC40, at 0.05 µM",-0.516%
same,inhibition,"[16]; measured here: combination with cisplatin, at 0.5 µM, stronger effect = higher value",9.32%
same,inhibition,"[16]; measured here: combination with cisplatin, at 5 µM, stronger effect = higher value",-19.2%
same,inhibition,"[17]; BGB combo, at 5 µM",-0.689%
same,inhibition,[17]; at 0.5 µM,12.2% (inactive)
same,inhibition,"[17]; cisplatin combo, at 5 µM",-11.9%
same,inhibition,"[17]; measured here: with BGB IC20 combination, at 0.5 µM",32.5%
same,inhibition,"[17]; measured here: with cisplatin IC20 combination, at 0.5 µM",3.81%
same,inhibition,"[17]; single agent, at 5 µM",-7.4%
same,inhibition,"[18]; BGB IC20 combo, at 0.005 µM",-26.7%
same,inhibition,"[18]; BGB IC40 combo, at 0.005 µM",-18.2%
same,inhibition,"[18]; BGB IC40 combo, at 0.05 µM",-41.7%
same,inhibition,[18]; at 0.5 µM,-9.23% (inactive)
same,inhibition,"[18]; cisplatin combo, at 0.05 µM",-41.7%
same,inhibition,"[18]; cisplatin combo, at 0.5 µM",-13%
same,inhibition,"[18]; cisplatin combo, at 5 µM",-17.2%
same,inhibition,"[18]; measured here: 5 uM single agent, at 5 µM",-7.24%
same,inhibition,[19]; at 0.5 µM,-8.02% (inactive)
same,inhibition,"[19]; measured here: with BGB IC20, at 0.5 µM",-33.2%
same,inhibition,"[19]; measured here: with BGB IC20, at 5 µM",-19.1%
same,inhibition,"[19]; measured here: with cisplatin IC20, at 0.5 µM",12.6%
same,inhibition,"[19]; measured here: with cisplatin IC20, at 5 µM",-7.29%
same,inhibition,"[19]; single agent, at 5 µM",1.89%
O=c1n(CCCN2CCN(c3cccc(Cl)c3)CC2)nc2ccccn12,fluorescence slope change,[5],85.5% (active)
same,inclusion score,[6],2
same,period change,[1],-0.06 h (inactive)
same,fluorescence ratio (interference),[2],1 (inactive)
same,z-score,[3],0.0689 (inactive)
same,outcome,[8],inactive
same,outcome,[13],inactive
same,outcome,[15],inactive
same,outcome,[10],inactive
same,outcome,[4],inactive
CNC(=O)Oc1ccc2c(c1)[C@]1(C)CCN(C)[C@@H]1N2C,inclusion score,[6],2
same,period change,[1],0.16 h (inactive)
same,fluorescence ratio (interference),[2],1 (inactive)
same,outcome,[4],inactive
CC(=O)OCC(=O)[C@@]1(O)CC[C@H]2[C@@H]3CCC4=CC(=O)C=C[C@]4(C)[C@H]3[C@@H](O)C[C@@]21C,outcome,[8],inactive
same,outcome,[13],inactive
same,outcome,[14],inactive
same,outcome,[9],inactive
same,outcome,[10],inactive
same,outcome,[11],inactive
same,outcome,[12],inactive
CC1(C)O[C@@H]2C[C@H]3[C@@H]4C[C@H](F)C5=CC(=O)C=C[C@]5(C)[C@H]4[C@@H](O)C[C@]3(C)[C@]2(C(=O)CO)O1,fluorescence slope change,[5],24.8% (inactive)
same,outcome,[7],inactive
same,outcome,[14],inactive
same,outcome,[9],inactive
same,outcome,[11],inactive
same,outcome,[12],inactive
CC(=O)OCC(=O)[C@@]1(O)CC[C@H]2[C@@H]3CCC4=CC(=O)CC[C@]4(C)[C@H]3C(=O)C[C@@]21C,period change,[1],-0.03 h (inactive)
same,fluorescence ratio (interference),[2],0.9 (inactive)
same,outcome,[8],inactive
same,outcome,[13],inactive
same,outcome,[15],inactive
same,outcome,[9],inactive
same,outcome,[10],inactive
same,outcome,[11],inactive
same,outcome,[12],inactive
same,outcome,[4],inactive
CC(=O)O[C@]1(C(C)=O)CC[C@H]2[C@@H]3C=C(C)C4=CC(=O)CC[C@]4(C)[C@H]3CC[C@@]21C,AC50,[13],11.8 µM (active)
same,AC50,[15],8.33 µM (active)
same,outcome,[14],inactive
same,outcome,[10],inactive
same,outcome,[12],inactive
